This is a sample that favours compounds with a hit; in the whole collection about 19% have one here.
ELG1 DNA repair = qHTS screen for small molecules that inhibit ELG1-dependent DNA repair in human embryonic kidney (HEK293T) cells expressing luciferase-tagged ELG1; HEK293T ELG1-luciferase reporter, luminescence, 16 h; DNA damage induced by 5-fluorouridine; hit rate 2.3% among 330,000; Potency, µM (titrated, usually from 46.1 µM), without a hit: at the highest dose activity change, negative = inhibition, most hits filed as inhibitors; note: potency is the fitted concentration of half-maximal effect; nearly all actives have a fitted effect of over 55% in size
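DMSO vehicle served as the neutral condition. Each well held 2,000 cells given 5-fluorouridine plus compound; after 16 hr at 37 °C/5% CO2, ONE-Glo was added and luciferase measured 30 min later.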
IL1B secr inh = qHTS for Inhibitors of Inflammasome Signaling: IL-1-beta AlphaLISA Primary Screen. activity change, % at 57.5 µM. THP-1 LPS/ATP IL-1B secretion, AlphaLISA, 16 h; active compounds read low. hit rate 4.7% among 360,000; in the data active = activity change below about -50%; inconclusive = mostly about -30% to -49%
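THP-1 cells pretreated 1 hr with compounds (up to 57.5 uM final), then stimulated with LPS (250 ng/mL final) plus ATP (1.25 mM final); secreted IL-1B measured by AlphaLISA after 16 hr, decreased signal indicating inhibition.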
HT1080NT lethal = qHTS for induction of synthetic lethality in tumor cells producing 2HG: qHTS for the HT-1080-NT fibrosarcoma cell line; HT-1080-NT fibrosarcoma viability, CellTiter-Glo ATP luminescence, 48 h; Potency, µM (top dose mostly 46.1 µM), without a hit: at the highest dose activity, negative = less viability, usual class: cytotoxic; hit rate 1.6% among 360,000; AID 686970, 2013;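 note: NT is the 2HG producing partner of a matched IDH1 knockdown line; potency is the fitted concentration of half-maximal effect; 0% = DMSO-treated cells and -100% = media-only wells without cells; nearly all actives have a fitted effect of over 55% in size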
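HT-1080-NT; 750 cells/well; 5% FBS RPMI; 48 h compound, 37 degrees C; CellTiter-Glo luminescence; curve fitting and curve-class assignment.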
DT40 TDP1 CPT = qHTS for Inhibitors of human tyrosyl-DNA phosphodiesterase 1 (TDP1): qHTS in cells in presence of CPT; chicken DT40 Tdp1-/-;hTDP1 cells + 20 nM CPT, ATP luminescence, 48 h; Potency, µM (top dose mostly 46.2 µM), inactives show at the top dose activity change, negative = growth inhibition, hits mostly inhibitors; hit rate 12% among 420,000; note: potency is the fitted concentration of half-maximal effect; nearly all actives have a fitted effect of over 55% in size
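Cell growth measured by CellTiter-Glo luminescence after a minimum 48 h, 37 C compound exposure with 20 nM CPT in Tdp1-knockout DT40 cells stably expressing hTDP1, seeded 400/well; qHTS titration format.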
DT40 TDP1 no CPT = qHTS for Inhibitors of human tyrosyl-DNA phosphodiesterase 1 (TDP1): qHTS in cells in absence of CPT | Potency, µM (series often up to 46.2 µM), inactives show top-dose activity change, negative = growth inhibition, usual class: inhibitors | DT40 Tdp1-/- hTDP1 cells, no CPT, ATP luminescence, 48 h | hit rate 15% among 420,000 | AID 686978, 2013; note: potency is the fitted concentration of half-maximal effect; nearly all actives have a fitted effect of over 55% in size
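Camptothecin absent (DMSO only). Human TDP1-complemented DT40 knockout cells, 400 cells/well, 37 °C for minimum 48 hr; ATP measured via CellTiter-Glo, 30 min dark incubation, luminescence.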
HT1080 IDH1KD tx = qHTS for induction of synthetic lethality in tumor cells producing 2HG: qHTS for the HT-1080-IDH1KD cell line. Potency, µM (top dose mostly 46.1 µM), for the others: at the highest dose activity, negative = toxicity, actives largely listed as cytotoxic. HT-1080 IDH1 knockdown viability, ATP luminescence, 48 h. hit rate 2% among 360,000;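 note: potency is the fitted concentration of half-maximal effect; 0% = DMSO wells and -100% = cell-free medium wells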
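Viability of IDH1-knockdown HT-1080 fibrosarcoma cells was assessed by CellTiter-Glo after 48 h at 37 °C with titrated compound; concentration-effect curves were classified by fit quality and response size.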
An asterisk follows results filed as active; ? = inconclusive; . = no result given; [ ] = remark or other dose. Unless noted, calls come from the whole dose curve; as a rule, active = well fitted curve in the direction sought with a large enough effect; inconclusive = small, poorly fitted or top-dose-only effect, or another doubt; inactive = no such curve, though single readings can be large; an effect the other way counts as inactive or inconclusive. Unless noted, % is set by controls: 0 for no effect and ±100 for the full control effect.

SMILES	ELG1 DNA repair	IL1B secr inh	HT1080NT lethal	DT40 TDP1 CPT	DT40 TDP1 no CPT	HT1080 IDH1KD tx
CC(C)(C)c1ccc(-n2ncc3c2CCCC3NC(=O)c2ccco2)cc1 (stereo unspecified)	.	56	-19%	21µM*	15µM*	-23%
CCOC(=O)c1sc(SC)c2c1CCC/C2=N/OC	2%	12	0%	4%	-1%	3%
OC(COC(c1ccc(Cl)cc1)c1ccc(Cl)cc1)CN1CCc2ccccc2C1 (stereo unspecified)	-7%	-80*	21µM*	?	?	?
CCOC(=O)CC(NC(=O)c1cc2c(=O)n3cccc(C)c3nc2s1)c1ccc(OCC)c(OC)c1 (stereo unspecified)	.	.	.	5%	-4%	.
Nc1nccc(/C=C/c2c(F)cccc2Cl)n1	?	-85*	-3%	-3%	-5%	-11%
O=c1[nH]nc(SC2CCCCC2)c(=O)[nH]1	.	-2	3%	-23%	-11%	-1%
NC(c1csc(Nc2nncc3ccccc23)n1)C1CCCCC1 (stereo unspecified)	.	-78*	21µM*	5.8µM*	5.8µM*	23µM*
O=C(O)CCCNS(=O)(=O)c1ccc(F)cc1	0%	10	2%	-13%	-3%	18%
COc1cccc(C(=O)/C=C/c2ccc(N3CCCCC3)c([N+](=O)[O-])c2)c1	1%	-96*	?	18µM*	?	?
CC(C)(CO)NCC#Cc1ccccc1	-5%	5	6%	10%	10%	10%
CCC(O)(CC)C(=O)N=Nc1c(O)[nH]c2ccccc12	-12%	3	6%	-5%	7%	0%
Cc1ccc(S(=O)(=O)N2CCOCC2)cc1C(=O)N1CCN(S(=O)(=O)c2ccccc2F)CC1	.	2	-2%[9.24 µM]	-2%	4%	-2%
Cc1ccc(/C=C/c2nc3ccccc3n2S(=O)(=O)c2ccc(Br)cc2)cc1	.	.	.	?	21µM*	.
Cc1cc(C)cc(-n2c(C)cc(/C=N/NC(=O)CSc3ncccn3)c2C)c1	-14%	1	?	26µM*	?	?
C=CCOc1ccc(C2NC(=S)NC3=C2CCc2ccccc23)cc1 (stereo unspecified)	5.2µM*	27	-3%	?	?	-24%
Cc1c(C)n(Cc2ccccc2)c2ncnc(NCCO)c12	-2%	23	-12%	4%	?	-12%
N#Cc1ccc(C(=O)Nc2cccc3ccccc23)c(F)c1	0%	-4	24%	28%	2%	12%
COC(=O)c1ccc(CN2CCOc3ccc(CN4CCC(O)(c5cccnc5)CC4)cc3C2)cc1	.	.	.	-3%[9.04 µM]	?	.
C=CCn1c(SCC(=O)Nc2cc3oc4ccccc4c3cc2OC)nnc1-c1cnccn1	12µM*	-11	0%	?	?	0%
O=C(N/N=C/c1cccc([N+](=O)[O-])c1O)C(O)(c1ccccc1)c1ccccc1	-7%	38	-23%	?	26µM*	?
O=C(CCNC(=O)C1CCN(S(=O)(=O)c2ccc(F)cc2)CC1)NCc1ccccn1	.	-3	6%	1%	0%	13%
CCN(CC)c1ccc2c(c1)oc(=O)c1c(Cl)cc(=O)oc12	?	-126*	?	2.6µM*	5.2µM*	2.6µM*
Cc1ccc(Cc2c(C3CCCCC3)nc3c4ccccc4ccn23)cc1	.	34	4%	?	23µM*	5%
CN(NC(=O)C(C)(C)C)c1nc(-c2ccccc2)nnc1C(F)(F)F	11%	15	2%	?	-29%	-2%
CC(=O)N1N=C(c2ccccc2O)CC1c1cccs1 (stereo unspecified)	0%	-65*	-18%	?	6.5µM*	-14%
SMILES	ELG1 DNA repair	IL1B secr inh	HT1080NT lethal	DT40 TDP1 CPT	DT40 TDP1 no CPT	HT1080 IDH1KD tx
CC(=O)c1ccc(Nc2nc(N3CCOCC3)nc(N3CCOCC3)n2)cc1	-24%	-54*	14%	?	-20%	11%
Cc1ccc(Nc2c(-c3ccc(O)cc3)nc3cccc(C)n23)cc1	.	.	.	23µM*	?	.
COc1cc(C(=O)NNC(=O)c2nn(C)c(=O)c3ccccc23)cc(OC)c1OC	?	12	-2%	-6%	2%	11%
Cc1oc(-c2cccc(Cl)c2)nc1CN1CCC(C(=O)N2CCN(c3ccccn3)CC2)CC1	.	10	-1%	23µM*	18µM*	-2%
CC(C)c1nc(SCC(=O)NC2CCCC2)c2c(=O)n(C)c(=O)n(C)c2n1	11%	17	16%	-1%	8%	8%
O=C(NOC[C@H](O)CO)c1ccc(F)c(F)c1Nc1ccc(I)cc1F	.	.	.	-8%	-27%	.
CCOc1cc(Cl)c(S(=O)(=O)NCCCN2CCOCC2)cc1Cl	3%	-12	0%	?	?	2%
COc1cc([N+](=O)[O-])cc(/C=N/NC(=O)C(O)(c2ccccc2)c2ccccc2)c1O	-18%	-7	?	4.1µM*	?	?
CCCCCN1C(C(=O)c2ccccc2)=C(NC(=O)c2ccc(OC)c(OC)c2)c2ccccc2S1(=O)=O	.	.	.	21µM*	16µM*	.
O=C(Nc1ccccc1)c1ccc2c(c1)OCCO2	?	-3	-13%	-21%	-17%	-24%
CCc1ccc(NC(=O)CSc2c(C)cnc3c2c(=O)n(C)c(=O)n3C)cc1	.	.	.	23µM*	23µM*	.
Cc1nn(-c2ccccc2)c(C)c1/C=N/NC(=O)c1ccc(F)cc1	.	-24	4%	-11%	-20%	-1%
CCc1ccc(OCC(=O)N/N=C(\C)c2ccc(O)cc2O)cc1	?	74	-21%	7.3µM*	2.6µM*	?
CCOC(=O)c1[nH]c2c(c1Cc1ccccc1)C(=O)CC(c1ccc(OC)cc1)C2 (stereo unspecified)	.	.	.	21µM*	21µM*	.
CC1=C(C(=O)O)N2C(=O)C(NC(=O)C(N)c3ccccc3)C2SC1 (stereo unspecified)	.	.	.	12%	1%	.
COc1ccc(-n2cc(C(=O)NCCc3cc(OC)ccc3OC)c3ccccc3c2=O)cc1	.	.	.	16µM*	21µM*	.

Screening data deposited in PubChem by National Center for Advancing Translational Sciences (NCATS).
